Experimental data taken from ChEMBL document CHEMBL3433997, “St. Jude Leishmania screening dataset” (2016).

target: Hexose transporter 1 (Plasmodium falciparum) (UniProt O97467); test: ST_JUDE_LEISH: Cytotoxicity at 2uM final concentration against transgenic Leishmania Mexicana promastigotes LmPfHT that are glucose transport deficient and complemented with the Plasmodium falciparum hexose transporter. Activity is measured by DNA content using SYBR green in vitro; assay type: functional

Row | SMILES | inhibition [%]
1 | O=C(NCCCCCN1CCC(c2c[nH]c3ccccc23)CC1)Nc1cccc(Cl)c1 | 0.53
2 | CC(C)CCN1CCC(Oc2ccc(NC(=O)c3ccco3)cc2Cl)CC1 | 9.84
3 | CCCc1ccc(Nc2nc(C)cc(N(CC)CCCN3CCCCC3)n2)cc1 | -2.14
4 | COc1ccc2nccc([C@@H](O)CN3CCC(NCc4cc5ccccc5o4)CC3)c2c1 | 15.3
5 | Cc1nc(-c2cccc(Nc3nccc(NCC(O)c4cccc(C(F)(F)F)c4)n3)c2)cs1 (stereo not given) | 0.83
6 | Clc1cccc(-c2nc(Nc3ccnc(-c4ccc(CN5CCOCC5)cc4)c3)c3ccccc3n2)c1 | 3.91
7 | COc1cc(C(C)C)nc2ccc(NC(=O)c3ccc(C(=O)Nc4ccc5nc(C(C)C)cc(OC)c5c4)cc3)cc12 | 5.94
8 | CCCCCCCN1CCC(CC(=O)Nc2ccnc3ccc(OC)cc23)CC1 | 9.11
9 | COc1cc(OCCCCCCON2C(=N)N=C(N)NC2(C)C)cc(OC)c1OC | 8.02
10 | CC1(CCCCN2CCC(c3c[nH]c4cnccc34)CC2)C(=O)Nc2cccc(Cl)c21 (stereo not given) | 0.54
11 | COc1ccc(NC(=O)[C@H](Cc2ccccc2)Nc2cc(C)nc(NCCc3cccs3)n2)cc1 | 2.32
12 | COc1cc(Nc2nccn3c(-c4ccsc4)cnc23)cc(OC)c1OC | 5.81
13 | Cc1[nH]c(C)c(-c2ccc(-c3cccc(Cl)c3)nc2)c(=O)c1Cl | 2.52
14 | CCn1cc(C=C2Oc3c(ccc(O)c3CN3CCCCC3C)C2=O)c2ccccc21 (stereo not given) | 5.13
15 | COc1ccc(C(=O)Nc2cc(Br)c3c(c2)CNCC3)cc1C(F)(F)F | 1.74
16 | Cc1cc(C(F)(F)F)n2nc(C(=O)N(C)Cc3cncn3Cc3ccc(F)cc3)cc2n1 | 1.29
17 | CN(C)CCCNC(=O)c1ccccc1Sc1ccccc1C#N | 1.43
18 | COc1ccc(NC(=O)/C=C/c2ccccc2Cl)cc1OCCN1CCC(NC2CC2)CC1 | 5.69
19 | COc1ccccc1C(=O)N1CCN(Cc2cccs2)CC1 | 7.28
20 | O=C(/C=C/c1ccc(Cl)c(Cl)c1)NCCCCCN1CCC(NC(=O)Nc2ccc3c(c2)OCO3)CC1 | 2.53

Row | SMILES | inhibition [%]
21 | Fc1ccc2[nH]c(-c3ccc(-c4ccc(CN5CCC(CCN6CCCCC6)CC5)cc4)cc3)nc2c1 | 9.43
22 | CC(C)c1cc(Oc2c(I)cc(CCNC(=N)N)cc2I)ccc1O | -0.01
23 | CC1=C(C(=O)Nc2cc3cn[nH]c3cc2F)C(c2cccc(NS(C)(=O)=O)c2)CC(=O)N1 (stereo not given) | 1.97
24 | COc1ccccc1-c1csc(C(=O)NCC2CCN(Cc3ccc(C(C)(C)C)cc3)C2)c1 (stereo not given) | 0.16
25 | Nc1nc(N)c2c(ccc3c2ccn3CCCC2CCCNC2)n1 (stereo not given) | -0.13
26 | CC(=O)Nc1cccc(C(=O)Nc2ccc(-c3ccc(-c4nc5cccc(C)c5[nH]4)s3)cc2)c1 | 1.16
27 | Brc1ccsc1-c1nc(NCCC(c2ccccc2)c2ccccc2)no1 | 0.55
28 | CC(C)(C)OC(=O)N1CCC(C2CCN(C(=O)OC(C)(C)C)CC2)CC1 | -1.6
29 | COc1cc(Nc2nccc(N3CCC(NS(=O)(=O)c4ccc(NC(C)=O)cc4)CC3)n2)cc(OC)c1OC | -0.44
30 | OC(c1nnc(S)n1-c1ccccc1)C(O)c1nnc(S)n1-c1ccccc1 (stereo not given) | 8.57
31 | Cc1ccc(NC(=O)c2ccc3ncccc3c2)cc1OC1CCN(Cc2ccsc2)C1 (stereo not given) | 1.3
32 | CCCCN(CCCC)CCNC(=O)c1cccc(NC(=O)N2CCc3cc(SC)c(C(F)(F)F)cc32)c1 | 4.24
33 | COc1cc(Cc2cnc(N)nc2N)cc(OCCCCCCC(=O)O)c1OC | -0.55
34 | Cc1cc(-c2ccc3c(c2)CC[C@@H](N[C@@H](C)c2ccccc2)C3)cnc1N | 1.71
35 | Cc1cc2c(cc1C(F)(F)F)N(C(=O)Nc1cnc(OCCN(C)C)c(C(F)(F)F)c1)CC2 | 6.97
36 | Cc1ccc(C(=O)Cn2nc(-c3ccc(C)c(S(=O)(=O)N4CCCCC4)c3)ccc2=O)cc1 | 12.3
37 | CS(=O)(=O)c1ccc(CCNCc2ccc(-c3ccc(CN(C(=O)c4ccc(Cl)nc4)C4CCN(Cc5ccccc5)CC4)cc3)nc2)cc1 | 3.39
38 | CN(c1ncc(-c2cccc(CNCc3ccccc3O)c2)cn1)C1CCCCC1 | -0.2
39 | Cc1nc(-c2ccc(C(F)(F)F)cn2)sc1C(=O)N1CCc2cc3nccc(N4CCN5CCC[C@H]5C4)c3cc21 | 5.35
40 | CCN(CCCN1CCCCC1)c1cc(C)nc(Nc2ccc3c(c2)CCC3)n1 | 1.07

target: Glucose transporter (Leishmania mexicana) (UniProt O61059); test: ST_JUDE_LEISH: Cytotoxicity at 2uM final concentration against transgenic Leishmania Mexicana promastigotes LmGT2 that are glucose transport deficient and complemented with the L. Mexicana glucose transporter 2. Activity is measured by DNA content using SYBR green in vitro; assay type: functional

Row | SMILES | inhibition [%]
41 | O=C(NCCCCCN1CCC(c2c[nH]c3ccccc23)CC1)Nc1cccc(Cl)c1 | 0.16
42 | CC(C)CCN1CCC(Oc2ccc(NC(=O)c3ccco3)cc2Cl)CC1 | 5.26
43 | CCCc1ccc(Nc2nc(C)cc(N(CC)CCCN3CCCCC3)n2)cc1 | 0.52
44 | COc1ccc2nccc([C@@H](O)CN3CCC(NCc4cc5ccccc5o4)CC3)c2c1 | 5.59
45 | Cc1nc(-c2cccc(Nc3nccc(NCC(O)c4cccc(C(F)(F)F)c4)n3)c2)cs1 (stereo not given) | -0.26
46 | Clc1cccc(-c2nc(Nc3ccnc(-c4ccc(CN5CCOCC5)cc4)c3)c3ccccc3n2)c1 | 3.58
47 | COc1cc(C(C)C)nc2ccc(NC(=O)c3ccc(C(=O)Nc4ccc5nc(C(C)C)cc(OC)c5c4)cc3)cc12 | 3.76
48 | CCCCCCCN1CCC(CC(=O)Nc2ccnc3ccc(OC)cc23)CC1 | 6.34
49 | COc1cc(OCCCCCCON2C(=N)N=C(N)NC2(C)C)cc(OC)c1OC | 6.93
50 | CC1(CCCCN2CCC(c3c[nH]c4cnccc34)CC2)C(=O)Nc2cccc(Cl)c21 (stereo not given) | 1.21
51 | COc1ccc(NC(=O)[C@H](Cc2ccccc2)Nc2cc(C)nc(NCCc3cccs3)n2)cc1 | -0.24
52 | COc1cc(Nc2nccn3c(-c4ccsc4)cnc23)cc(OC)c1OC | 4.31
53 | Cc1[nH]c(C)c(-c2ccc(-c3cccc(Cl)c3)nc2)c(=O)c1Cl | 1.48
54 | CCn1cc(C=C2Oc3c(ccc(O)c3CN3CCCCC3C)C2=O)c2ccccc21 (stereo not given) | 3.81
55 | COc1ccc(C(=O)Nc2cc(Br)c3c(c2)CNCC3)cc1C(F)(F)F | 1.37
56 | Cc1cc(C(F)(F)F)n2nc(C(=O)N(C)Cc3cncn3Cc3ccc(F)cc3)cc2n1 | 1.49
57 | CN(C)CCCNC(=O)c1ccccc1Sc1ccccc1C#N | 1.54
58 | COc1ccc(NC(=O)/C=C/c2ccccc2Cl)cc1OCCN1CCC(NC2CC2)CC1 | 4.32
59 | COc1ccccc1C(=O)N1CCN(Cc2cccs2)CC1 | 9.06
60 | O=C(/C=C/c1ccc(Cl)c(Cl)c1)NCCCCCN1CCC(NC(=O)Nc2ccc3c(c2)OCO3)CC1 | 4.27

Row | SMILES | inhibition [%]
61 | Fc1ccc2[nH]c(-c3ccc(-c4ccc(CN5CCC(CCN6CCCCC6)CC5)cc4)cc3)nc2c1 | 3.31
62 | CC(C)c1cc(Oc2c(I)cc(CCNC(=N)N)cc2I)ccc1O | -2.44
63 | CC1=C(C(=O)Nc2cc3cn[nH]c3cc2F)C(c2cccc(NS(C)(=O)=O)c2)CC(=O)N1 (stereo not given) | 2.34
64 | COc1ccccc1-c1csc(C(=O)NCC2CCN(Cc3ccc(C(C)(C)C)cc3)C2)c1 (stereo not given) | 0.22
65 | Nc1nc(N)c2c(ccc3c2ccn3CCCC2CCCNC2)n1 (stereo not given) | 1.44
66 | CC(=O)Nc1cccc(C(=O)Nc2ccc(-c3ccc(-c4nc5cccc(C)c5[nH]4)s3)cc2)c1 | 0.04
67 | Brc1ccsc1-c1nc(NCCC(c2ccccc2)c2ccccc2)no1 | 0.06
68 | CC(C)(C)OC(=O)N1CCC(C2CCN(C(=O)OC(C)(C)C)CC2)CC1 | -1.48
69 | COc1cc(Nc2nccc(N3CCC(NS(=O)(=O)c4ccc(NC(C)=O)cc4)CC3)n2)cc(OC)c1OC | -0.12
70 | OC(c1nnc(S)n1-c1ccccc1)C(O)c1nnc(S)n1-c1ccccc1 (stereo not given) | 10
71 | Cc1ccc(NC(=O)c2ccc3ncccc3c2)cc1OC1CCN(Cc2ccsc2)C1 (stereo not given) | 0.48
72 | CCCCN(CCCC)CCNC(=O)c1cccc(NC(=O)N2CCc3cc(SC)c(C(F)(F)F)cc32)c1 | 2.86
73 | COc1cc(Cc2cnc(N)nc2N)cc(OCCCCCCC(=O)O)c1OC | -0.96
74 | Cc1cc(-c2ccc3c(c2)CC[C@@H](N[C@@H](C)c2ccccc2)C3)cnc1N | 2.23
75 | Cc1cc2c(cc1C(F)(F)F)N(C(=O)Nc1cnc(OCCN(C)C)c(C(F)(F)F)c1)CC2 | 6.3
76 | Cc1ccc(C(=O)Cn2nc(-c3ccc(C)c(S(=O)(=O)N4CCCCC4)c3)ccc2=O)cc1 | 6.75
77 | CS(=O)(=O)c1ccc(CCNCc2ccc(-c3ccc(CN(C(=O)c4ccc(Cl)nc4)C4CCN(Cc5ccccc5)CC4)cc3)nc2)cc1 | 1.67
78 | CN(c1ncc(-c2cccc(CNCc3ccccc3O)c2)cn1)C1CCCCC1 | 0.12
79 | Cc1nc(-c2ccc(C(F)(F)F)cn2)sc1C(=O)N1CCc2cc3nccc(N4CCN5CCC[C@H]5C4)c3cc21 | 0.8
80 | CCN(CCCN1CCCCC1)c1cc(C)nc(Nc2ccc3c(c2)CCC3)n1 | 0.58
